Laboratory results as given in PubChem BioAssay (NCI).
About 83,000 compounds went through this panel and 20% of them were active in at least one assay; those are over-represented in the sample as a whole.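 How to read the values: 0–100, growth inhibition (40 = 60% inhibited); 0, no net growth; -100 to 0, cell death (-40 = 40% of starting cells died; -100 = all dead).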 The source made the active and inactive calls. How the source made its calls: active means growth percent below 10; inactive means the rest.

Test system: SK-MEL-28 melanoma
Experiment: NCI-60 one-dose screen, 48 h (100 = growth as untreated, 0 = no growth, -100 = all killed)
Conditions: 10 µM unless noted

Row | Compound | growth
1 | O=C(/C=C/c1ccc(Oc2ccc(Br)cc2)cc1)c1ccc(Br)cc1 | 105% (inactive)
2 | CO[C@H](C(=O)[C@@H](O)[C@@H](C)O)[C@@H]1Cc2cc3cc(O[C@H]4C[C@@H](O[C@H]5C[C@@H](O)[C@H](O)C(C)O5)[C@H](O)C(C)(O)O4)cc(O)c3c(O)c2C(=O)[C@H]1O[C@H]1C[C@@H](O[C@H]2C[C@@H](O[C@H]3C[C@@H](OC)[C@H](O)C(C)O3)[C@@H](O)C(C)O2)[C@H](O)C(C)O1 (stereo partly specified) | 3.39% (active)
3 | FC(F)(F)Oc1cccc(-c2cnc3ccc(-c4ccncc4)nn23)c1 | 20% (inactive)
4 | O=S(=O)(Nc1cc(Sc2cccc3cccnc23)c(O)c2ccccc12)c1ccccc1 | 0.27% (active)
5 | Cc1ccc(-c2nc(SCc3nc4cc(Cl)c(Cl)cc4[nH]3)[nH]c(=O)c2C#N)cc1 | 111% (inactive)
6 | CN(C)S(=O)(=O)Oc1ccc(-c2sc3cc(OS(=O)(=O)N(C)C)ccc3c2C(=O)c2ccc(OCCN3CCCCC3)cc2)cc1 | 57.2% (inactive)
7 | COc1ccc(C2=NN(C(C)=O)C(c3cn(-c4ccccc4)nc3-c3ccc(Cl)cc3)C2)cc1 (stereo unspecified) | 56.3% (inactive)
8 | O=C(CSc1nnc(-c2cc(-c3ccccc3)nc3ccccc23)n1-c1ccccc1)Nc1ccc(C(=O)/C=C/c2ccc(Cl)cc2)cc1 | 99.8% (inactive)
9 | CCOC(=O)C(=Cc1ccc(-c2ccccc2)cc1)C(=O)OCC | 31.1% (inactive)
10 | Cc1ccc(S(=O)(=O)N2CCC(=O)c3ccccc32)cc1 | 80.3% (inactive)
11 | COc1ccccc1N(C(C)=O)C1=C(Cl)C(=O)c2ccccc2C1=O | 21.2% (inactive)
